Assay outcomes as filed in PubChem.
A selection: hits, their analogues and other compounds. The true share with any hit is near 7.4%.
NPC1 promoter act: NPC1 promoter activation; Huh7 NPC1 promoter luciferase reporter, 24 h; Potency, µM (highest dose often 9.22 µM), for inactives: at the highest dose activation, hits mostly activators; 320,000 compounds, 2.4% hits; AID 485313; also: % of control where 0% means no effect; nearly all actives have a fitted effect of over 60% in size
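Stably transfected Huh7 (NPC1 promoter→luciferase), 1500 cells/well in Opti-MEM + 10% FBS, 2 h settle, then compound 24 h at 37 °C. Luminescence after 10 min with Amplite reagent.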
SMN2 splice up: enhancers of SMN2 splice variant expression; HEK293 SMN2-luciferase splicing reporter, luminescence, 30-36 h; Potency, µM (series often up to 46.1 µM), without a hit: top-dose activity change, positive = activation, usual class: activators; 210,000 compounds, 2.8% hits; AID 1458; also: % of control where 0% means no effect; nearly all actives have a fitted effect of over 55% in size
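HEK293 cells carry an SMN2 minigene-luciferase reporter in which exon 7 inclusion puts luciferase in frame. Cells were seeded at 2000 cells/well, attached for 10-12 hours, then exposed to compounds for 30-36 hours at 37C before ONE-Glo luminescence.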
Rab9 promoter act: activates the Rab9 promoter. Huh7 Rab9 promoter-luciferase reporter, luminescence, 24 h. Potency, µM (doses to about 9.22 µM), for the others: at the highest dose activation, negative = inhibition, hits mostly activators. 320,000 compounds, 2.8% hits; also: % of control where 0% means no effect; nearly all actives have a fitted effect of over 60% in size
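Using Huh7 cells stably transfected with Rab9 promoter–luciferase, compounds were incubated 24 h at 37 °C, 5% CO2; luciferase luminescence was read 10 min after reagent addition.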
ELG1 genotox: genotoxicity induction in ELG1-luciferase HEK293T cells | HEK293T ELG1-luciferase reporter, luminescence, 16 h | Potency, µM (titrated, usually from 46 µM), for the others: top-dose activity change, positive = activation, hits mostly activators | 330,000 compounds, 1.3% hits | AID 504466; also: % of control where 0% means no effect; nearly all actives have a fitted effect of over 60% in size
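After overnight (16 hr) compound treatment at 37 °C, ELG1-luciferase HEK293T cells were lysed with ONE-Glo; luminescence quantified 30 min later at room temperature.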
FLuc modulator: inhibits or activates purified firefly luciferase, miR-21 counter-screen. AID 588342. purified FLuc, Km substrates, luminescence inhibition. 360,000 compounds, 6.9% hits. Potency, µM (top dose mostly 57.5 µM), inactives show top-dose activity change, negative = inhibition, hits mostly inhibitors;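 also: plate controls were vehicle for no effect and reference inhibitor for full effect; nearly all actives have a fitted effect of over 55% in size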
Target sequence (P08659 whole entry, looked up): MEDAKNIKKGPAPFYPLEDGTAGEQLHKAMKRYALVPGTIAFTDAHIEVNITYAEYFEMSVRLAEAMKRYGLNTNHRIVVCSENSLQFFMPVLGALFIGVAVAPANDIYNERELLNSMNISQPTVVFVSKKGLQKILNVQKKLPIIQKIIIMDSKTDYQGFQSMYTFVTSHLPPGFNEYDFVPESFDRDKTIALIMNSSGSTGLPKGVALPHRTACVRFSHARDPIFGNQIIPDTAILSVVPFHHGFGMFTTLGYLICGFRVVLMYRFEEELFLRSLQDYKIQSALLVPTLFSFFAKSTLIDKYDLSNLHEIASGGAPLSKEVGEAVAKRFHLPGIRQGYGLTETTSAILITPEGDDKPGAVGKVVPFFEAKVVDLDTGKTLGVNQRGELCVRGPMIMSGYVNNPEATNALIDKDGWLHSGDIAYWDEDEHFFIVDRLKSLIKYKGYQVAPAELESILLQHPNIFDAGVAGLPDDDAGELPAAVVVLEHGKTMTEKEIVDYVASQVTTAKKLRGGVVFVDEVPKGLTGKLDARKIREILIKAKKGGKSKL
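Biochemical qHTS of compounds, final roughly 60 µM downward over six points, against 10 nM purified firefly luciferase using Km concentrations of substrates (10 uM D-luciferin, 10 uM ATP) in Tris acetate pH 7.5 buffer; luminescence output.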
The depositor's hits bear a star; [ ] = another dose, or the depositor's remark. Calls follow the shape of the dose curve; as a rule, active = well fitted curve in the direction sought with a large enough effect; inconclusive = small, poorly fitted or top-dose-only effect, or another doubt; inactive = no such curve, though single readings can be large; an effect the other way counts as inactive or inconclusive. Potency is read from the fitted curve at half-maximal effect.

How did O=C(COC(=O)c1cnccn1)c1ccc(-c2ccccc2)cc1 do in these assays?
NPC1 promoter act: -1%; Rab9 promoter act: -5%; ELG1 genotox: 2%; FLuc modulator: inconclusive

Results for COc1ccc(NC(=O)CN(C)C(=O)c2cc(-c3ccccc3)nc3ccccc23)cc1 ?
NPC1 promoter act: -2%; Rab9 promoter act: 0%; ELG1 genotox: -32%; FLuc modulator: inconclusive

Results for CCOC(=O)Nc1nnc(-c2ccc(OC)c(OC)c2)s1 ?
NPC1 promoter act: -3%; SMN2 splice up: 5.6µM*; Rab9 promoter act: 6%; ELG1 genotox: 4%; FLuc modulator: 1%

Results for Fc1cccc(F)c1-c1nc(-c2ccncc2)no1 ?
NPC1 promoter act: inconclusive; Rab9 promoter act: 2µM*; ELG1 genotox: inconclusive; FLuc modulator: 17µM*

Results for COC(=O)c1cccc(NC(=O)c2ccc(OC)c(Cl)c2)c1 ?
NPC1 promoter act: inconclusive; SMN2 splice up: inconclusive; Rab9 promoter act: inconclusive; ELG1 genotox: 6%; FLuc modulator: 11µM*

Results for O=C(C1COc2ccccc2O1)N1CCN(c2nc3c(F)cccc3s2)CC1 (stereo unspecified) ?
FLuc modulator: -5%

Results for COc1ccc(Cl)cc1NC(=O)C1CCN(S(=O)(=O)c2ccc(F)cc2)CC1 ?
SMN2 splice up: -5%; FLuc modulator: -9%

How did CC(C)Cc1ccc(/C=C/C(=O)N2CCOCC2)cc1 do in these assays?
NPC1 promoter act: 2.8µM*; SMN2 splice up: 13µM*; Rab9 promoter act: 2.2µM*; ELG1 genotox: inconclusive; FLuc modulator: 11µM*

Results for NCCc1nnc(SCC(=O)Nc2cccc(Cl)c2)o1 ?
NPC1 promoter act: 0%; Rab9 promoter act: 3%; ELG1 genotox: 0%; FLuc modulator: 3%

What do the screens show for `Cc1cc(=O)oc2cc(NC(=O)c3c(Cl)cnn3C)ccc12`?
NPC1 promoter act: 30%; Rab9 promoter act: 23%; ELG1 genotox: inconclusive; FLuc modulator: -6%

How did CCCn1ncc2c(Nc3ccc(C)c(C)c3)ncnc21 do in these assays?
NPC1 promoter act: 3.5µM*; Rab9 promoter act: inconclusive; ELG1 genotox: inconclusive; FLuc modulator: 24µM*

Results for COc1ccc2o/c(=N/NC(=O)c3cccs3)c(C(N)=O)cc2c1 ?
NPC1 promoter act: inconclusive; SMN2 splice up: 14µM*; Rab9 promoter act: inconclusive; ELG1 genotox: 14%; FLuc modulator: inconclusive

Results for COC(=O)c1ccc(COc2ccc3c(c2)CCC3)o1 ?
NPC1 promoter act: inconclusive; Rab9 promoter act: inconclusive; ELG1 genotox: inconclusive; FLuc modulator: 17µM*

Results for Cn1cc(CNC(=O)c2cc(-c3ccc(Br)cc3)nc3ccccc23)cn1 ?
NPC1 promoter act: 8%; Rab9 promoter act: 0%; ELG1 genotox: -10%; FLuc modulator: inconclusive

Results for Cc1cccc(NC(=O)Cn2cc(S(=O)(=O)N3CCCC3)c(S(=O)(=O)N3CCCC3)c2)c1C ?
FLuc modulator: -5%

What do the screens show for `COCCCNC(=S)Nc1ccc(C)cc1`?
NPC1 promoter act: 2%; Rab9 promoter act: 0%; ELG1 genotox: 2%; FLuc modulator: inconclusive

What do the screens show for `O=C(Nc1ccc(N2CCOCC2)c(F)c1)c1cccs1`?
NPC1 promoter act: 0.5µM*; Rab9 promoter act: 0.4µM*; ELG1 genotox: 6.5µM*; FLuc modulator: 4.3µM*

What do the screens show for `O=c1[nH]c(-c2ccccc2)nnc1-c1ccccc1`?
NPC1 promoter act: inconclusive; Rab9 promoter act: inconclusive; ELG1 genotox: inconclusive; FLuc modulator: 17µM*

How did Nc1ccc(-c2ccc(N)c(O)c2)cc1O do in these assays?
SMN2 splice up: -8%

How did COc1cccc(C(=O)Nc2nnc(-c3ccccc3)s2)c1OC do in these assays?
NPC1 promoter act: 2.5µM*; Rab9 promoter act: 1.8µM*; ELG1 genotox: inconclusive; FLuc modulator: 12µM*

How did Cc1c(-c2nnc(SCC(=O)Nc3ccc(Br)cc3)o2)nnn1-c1ccc(F)cc1 do in these assays?
FLuc modulator: 4%

How did Cc1cc(-c2cc(N)n(-c3ccccc3)n2)c(C)n1C1CCCC1 do in these assays?
NPC1 promoter act: 3.5µM*; SMN2 splice up: 1%; Rab9 promoter act: 1.6µM*; ELG1 genotox: inconclusive; FLuc modulator: 6µM*

How did N#C/C(=N/Nc1ccc([N+](=O)[O-])cc1)C(=N)N1CCCCC1 do in these assays?
NPC1 promoter act: 1µM*; SMN2 splice up: 3.2µM*; Rab9 promoter act: 0.56µM*; ELG1 genotox: inconclusive; FLuc modulator: 9.5µM*

What do the screens show for `Cc1ccc2c(COC(=O)c3c(C)noc3C)cc(=O)oc2c1`?
NPC1 promoter act: -22%; SMN2 splice up: -25%; Rab9 promoter act: 5%; ELG1 genotox: 3%; FLuc modulator: inconclusive

How did CSc1nsc(SCC(=O)Nc2ccc(OC(C)=O)cc2)n1 do in these assays?
NPC1 promoter act: 21%; SMN2 splice up: inconclusive; Rab9 promoter act: inconclusive; ELG1 genotox: inconclusive; FLuc modulator: inconclusive

What do the screens show for `COc1cccc(-c2nc3ccc(C(=O)N4CCCC(O)C4)cc3o2)c1` (stereo unspecified)?
NPC1 promoter act: 4µM*; Rab9 promoter act: 3.5µM*; ELG1 genotox: inconclusive; FLuc modulator: 15µM*

Results for O=C(Nc1ccc(-c2noc(-c3ccccc3F)n2)cc1)c1cccs1 ?
NPC1 promoter act: inconclusive; SMN2 splice up: 14µM*; Rab9 promoter act: 1.6µM*; ELG1 genotox: inconclusive; FLuc modulator: inconclusive

What do the screens show for `CN(C)c1ccc(/C=N/NC(=O)c2ccn(C)n2)cc1`?
NPC1 promoter act: 2.5µM*; Rab9 promoter act: 4.5µM*; ELG1 genotox: inconclusive; FLuc modulator: 3.8µM*

What do the screens show for `COc1ccc(CN2CCCCCC2)cc1Br`?
NPC1 promoter act: 3%; Rab9 promoter act: -7%; ELG1 genotox: -7%; FLuc modulator: 1%

Results for Cc1ccc(C(=O)Nc2cccc(-c3ccc(N4CCOCC4)nn3)c2)cc1C ?
NPC1 promoter act: inconclusive; Rab9 promoter act: 2.8µM*; ELG1 genotox: inconclusive; FLuc modulator: 2.1µM*

Results for O=C(Nc1nccs1)c1ccc(S(=O)(=O)c2ccccc2)cc1 ?
NPC1 promoter act: -1%; SMN2 splice up: -12%; Rab9 promoter act: 0%; ELG1 genotox: -1%; FLuc modulator: 6%

How did O=[N+]([O-])c1cccc(S(=O)(=O)Nc2cccc(-c3ccc(N4CCOCC4)nn3)c2)c1 do in these assays?
NPC1 promoter act: 25%; Rab9 promoter act: inconclusive; ELG1 genotox: inconclusive; FLuc modulator: 2.1µM*

Results for COc1ccc(OCC(=O)Nc2ccc(N3CCOCC3)cc2)cc1 ?
NPC1 promoter act: 10%; SMN2 splice up: 14%; Rab9 promoter act: 5%; ELG1 genotox: 0%; FLuc modulator: -1%

How did COC(=O)c1ccccc1NC(=O)CN(c1ccc(OC)cc1)S(C)(=O)=O do in these assays?
NPC1 promoter act: -5%; SMN2 splice up: -8%; Rab9 promoter act: -3%; ELG1 genotox: -3%; FLuc modulator: -2%
